Rows were chosen to be rich in hits. Some 2.2% of all compounds tested hit in one or more screens of this group.
SUMO Mot1 rescue = yeast Mot1-301 growth rescue at high temperature, primary screen, SUMOylation pathway inhibitor project, S. cerevisiae, ATP luminescence, 38.5C; S. cerevisiae Mot1-301 growth rescue; percent above DMSO median, 100 means doubled; growth rescue, % at 18.8 µM; 320,000 tested, 1% active; AID 2716, 2010;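 active = every valid replicate shows activation above 250% relative to neutral control wells; inactive = the rest, any valid replicate at or below 250%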;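 also: OY570 slx delta 5 strain wells were the positive control but not used for scaling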
sPLA2-III inh = human group III sPLA2 inhibitors, primary screen, biochemical, QFRET, BODIPY PC-A2 liposome substrate; 370,000 tested, 0.56% active; inhibition, % at 12.2 µM; QFRET BODIPY PC-A2 liposome hydrolysis, fluorescence; Group 3 secretory phospholipase A2 (Homo sapiens), Q9NZ20;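 active = inhibition above mean plus 3 SD of compounds lying within the high and low control bounds, cut at about 19% in these data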;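 also: 0% = median of test compound wells and 100% = no enzyme DMSO wells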
Target sequence (Q9NZ20 whole entry, looked up): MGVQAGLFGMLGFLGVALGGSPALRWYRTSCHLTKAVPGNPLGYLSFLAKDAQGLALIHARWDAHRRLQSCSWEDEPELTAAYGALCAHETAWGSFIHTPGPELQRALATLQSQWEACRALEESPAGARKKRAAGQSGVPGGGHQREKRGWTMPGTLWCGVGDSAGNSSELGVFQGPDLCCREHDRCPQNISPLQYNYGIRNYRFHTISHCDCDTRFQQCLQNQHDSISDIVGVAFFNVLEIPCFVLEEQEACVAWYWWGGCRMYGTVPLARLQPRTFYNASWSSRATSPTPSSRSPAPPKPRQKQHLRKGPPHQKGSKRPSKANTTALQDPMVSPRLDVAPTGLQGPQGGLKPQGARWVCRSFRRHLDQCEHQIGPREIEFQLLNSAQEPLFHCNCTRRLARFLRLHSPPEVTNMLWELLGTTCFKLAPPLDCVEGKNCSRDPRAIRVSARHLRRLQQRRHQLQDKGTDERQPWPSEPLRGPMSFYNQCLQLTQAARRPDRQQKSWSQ
Efflux pump inh = inhibitors of Candida efflux pumps in yeast, primary screen, S. cerevisiae, Nile Red, multiplex | S. cerevisiae Candida pump triplex | inhibition, % at 10 µM | 330,000 tested, 0.44% active;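 active = plate passing quality check with inhibition over a set limit, or well fluorescence over plate mean plus 4 SD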;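 also: Nile Red retained in pooled yeast measured as flow cytometry median fluorescence; 0% = buffer negative control and 100% = Enniatin B positive control; higher means more Nile Red kept so more efflux inhibition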
SKN-1 block = suppressors of acrylamide-induced Pgst-4::GFP reporter in worms, primary screen, SKN-1 inhibitor project, whole organism, uHTS, GFP/RFP fluorescence ratio, strain VP596; C. elegans VP596 Pgst-4::GFP/RFP ratio, 24 h; inhibition, % at 21.8 µM; 360,000 tested, 0.49% active; AID 624304, 2012;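 active = interference check ratio from 0.5 to 1.5 plus GFP to RFP signal ratio inhibition reaching or exceeding a fixed threshold, cut at about 30% in these data, passing the limit was not always enough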
hGIII sPLA2 conf = human group III sPLA2 inhibitors, confirmation, biochemical, QFRET, triplicate; AID 743280, 2014; shares compounds with sPLA2-III inh; recombinant hGIII-sPLA2, BODIPY PC-A2 QFRET fluorescence; 2,000 tested, 34% active; inhibition, % at 12.2 µM;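 active = mean inhibition across triplicates above the hit cutoff set in the earlier primary screen, cut at about 19% in these data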;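 also: 0% = enzyme with DMSO and 100% = DMSO wells lacking enzyme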
BODIPY interf = 535nm fluorescence optical interference, confirmation, artefact control for HGIII-sPLA2 inhibitor project, biochemical, QFRET; shares compounds with sPLA2-III inh; BODIPY FL product fluorescence interference; AID 743282, 2014; inhibition, % at 12.2 µM; 2,000 tested, 8.5% active;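 active = average inhibition above the solvent-only control mean plus 3 SD, cut at about 6% in these data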;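 also: 0% = DMSO with substrate plus product and 100% = DMSO with substrate alone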
Active calls of the source: *.

For CCC(=O)NC(c1ccc(C)cc1)c1ccc2cccnc2c1O (configuration not stated) the results were SUMO Mot1 rescue -6, sPLA2-III inh 21*, Efflux pump inh 0, SKN-1 block 7, hGIII sPLA2 conf 16 and BODIPY interf -12.
For CC(=O)N1CCc2cc(S(=O)(=O)NCc3ccc(C)cc3)ccc21 the results were SUMO Mot1 rescue 2, sPLA2-III inh -5, Efflux pump inh 0 and SKN-1 block 7.
Screening NC(=O)Cc1cn(-c2ncc(C(F)(F)F)cc2Cl)c2ccccc12 returned SUMO Mot1 rescue 7, sPLA2-III inh 34*, Efflux pump inh 0, SKN-1 block -25, hGIII sPLA2 conf 14 and BODIPY interf -11.
For CSCCC(NC(=O)c1ccccc1)C(=O)N1CCN(C(=O)c2ccccc2)CC1 (configuration not stated) the results were SUMO Mot1 rescue -15, sPLA2-III inh -1, Efflux pump inh 0 and SKN-1 block 4.
For COC(=O)[C@H](C(C)C)N1Cc2nnn(Cc3ccccc3)c2-c2ccccc2S1(=O)=O the results were sPLA2-III inh 1.
For Cc1oc2cc3oc(=O)c(CCC(=O)N(C)CC(=O)O)c(C)c3cc2c1C the results were SUMO Mot1 rescue 69, sPLA2-III inh 23*, Efflux pump inh 0, SKN-1 block 6, hGIII sPLA2 conf 6 and BODIPY interf -4.
For Cc1ccc2c(c1)N(Cc1ccccc1)C(=O)C(C)O2 (configuration not stated) the results were sPLA2-III inh -2 and SKN-1 block 7.
C=CCN1c2ccccc2[C@]23C[C@@H](C(=O)OC)N(C(C)=O)C2=NC(C(=O)OC)=C(C(=O)OC)[C@H]13 was read as SUMO Mot1 rescue -1, sPLA2-III inh 1, Efflux pump inh 0 and SKN-1 block -4.
COC(=O)C1CN(CC(C)C)CCS(=O)(=O)N1Cc1cccc(Cl)c1 (configuration not stated) was read as sPLA2-III inh 1.
Cn1cccc1C(=O)N1CCN(S(=O)(=O)c2cccc3ccccc23)CC1 was read as sPLA2-III inh -6.
COc1cc2c(cc1OC)C(=O)N1[C@H]3c4cc(Cl)ccc4OC[C@@H]3[C@H](c3ccccc3)[C@]1(C)C(=O)N2 was read as SUMO Mot1 rescue 69, sPLA2-III inh -4 and SKN-1 block 6.
Screening CCCCCCCC(=O)N/N=C(\C)c1ccc(N)cc1 returned SUMO Mot1 rescue 11 and Efflux pump inh 0.
COC(=O)C1(C(=O)OC)C[C@H](c2ccc(OC)cc2)N(Cc2ccccc2OC)[C@@H]1c1ccc(OC)cc1 was read as sPLA2-III inh 8 and SKN-1 block -2.
CCC(c1nc2ccccc2[nH]1)n1c(-c2ccc3cc[nH]c3c2)nc2ccccc21 (configuration not stated) was read as sPLA2-III inh -14.
For Cn1c(CSCc2ccc(Cl)cc2)n[nH]c1=S the results were SUMO Mot1 rescue -6, sPLA2-III inh 20*, Efflux pump inh 0, SKN-1 block -2, hGIII sPLA2 conf 18 and BODIPY interf -3.
For CCCC[C@@H]1C(=O)N2N=Cc3cc(C)c(C)cc3[C@H]2N2N=Cc3cc(C)c(C)cc3[C@@H]12 the results were sPLA2-III inh 20*, hGIII sPLA2 conf -6 and BODIPY interf -23.
CC(=O)C1=C(C)NC(SCC(N)=O)=C(C#N)C1c1sccc1C (configuration not stated) was read as SUMO Mot1 rescue -5, sPLA2-III inh 23*, Efflux pump inh 0, SKN-1 block 4, hGIII sPLA2 conf 7 and BODIPY interf -5.
`COc1ccc(-n2c(C)cc(C)c(C(C)=O)c2=S)cc1` gave SUMO Mot1 rescue -10, sPLA2-III inh 20*, Efflux pump inh 0, SKN-1 block 10, hGIII sPLA2 conf 4 and BODIPY interf -6.
`CCOc1cc(CNc2ncc(-c3ccc(OC)cc3)n2C)ccc1O` gave SUMO Mot1 rescue -22, sPLA2-III inh 20*, Efflux pump inh 0, SKN-1 block -3, hGIII sPLA2 conf 6 and BODIPY interf -17.
`N/C(=N\OC(=O)/C=C/c1ccccc1)c1ccc(Cl)cc1` gave SUMO Mot1 rescue 1, sPLA2-III inh 0, Efflux pump inh 0 and SKN-1 block 25.
Cc1ccccc1N1CCN(C(=S)c2ccccc2)CC1 was read as SUMO Mot1 rescue 1, sPLA2-III inh 21*, Efflux pump inh 0, SKN-1 block 2, hGIII sPLA2 conf 10 and BODIPY interf -3.
For CCCCCCCCN1C(=O)[C@H](CC(=O)N2CCCC2)C[C@@]2(C(=O)OCC)CCCC=C12 the results were sPLA2-III inh 4 and SKN-1 block 4.
Screening Cc1ccc(NC(=S)NCCc2ccc(F)cc2)c(C)c1 returned SUMO Mot1 rescue 10, sPLA2-III inh 2, Efflux pump inh 0 and SKN-1 block 10.
`CCCCNC(=O)c1c(N)[nH]c(C(=O)c2ccccc2)c1-c1ccccn1` gave sPLA2-III inh 19*, SKN-1 block 14, hGIII sPLA2 conf 9 and BODIPY interf -9.
Screening Cc1ccc2c(c1)C(=O)C(=O)N2Cc1ccc(C(F)(F)F)cc1 returned SUMO Mot1 rescue 64, sPLA2-III inh 30*, Efflux pump inh 0, SKN-1 block -8, hGIII sPLA2 conf 26* and BODIPY interf 3.
`CCCc1c(C(=O)N/N=C(\C)c2ccc3c(c2)OCO3)nnn1-c1nonc1N` gave sPLA2-III inh 6 and SKN-1 block 1.
Screening Oc1cccc(/C=N/NC(=S)Nc2cccnc2)c1O returned SUMO Mot1 rescue -21, sPLA2-III inh 34*, Efflux pump inh 0, SKN-1 block -5, hGIII sPLA2 conf 21* and BODIPY interf 2.
CNC(=O)COC(=O)c1ccc(Cl)c(S(N)(=O)=O)c1 was read as SUMO Mot1 rescue -21, sPLA2-III inh 4, Efflux pump inh 0 and SKN-1 block -1.
For COC(=O)[C@]12C[C@H](CC(=O)NCCC(C)C)C(=O)N(Cc3ccc(Cl)cc3Cl)C1=C[C@H](C(C)(C)C)O[C@@H]2C the results were sPLA2-III inh 3.

Assay outcomes deposited in PubChem BioAssay by several laboratories.
